Only some compounds are listed: those with a hit (about 19% of all), similar ones and a draw of the others.
HT1080 IDH1KD tx: toxicity to HT-1080 IDH1 knockdown cells (counter line) | HT-1080 IDH1 knockdown viability, ATP luminescence, 48 h | Potency, µM (doses to about 46.1 µM), for inactives: at the top dose activity, negative = toxicity, actives largely listed as cytotoxic | 360,000 tested, 2% active;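 also: potency is read from the fitted curve at half-maximal effect; 0% = DMSO wells and -100% = cell-free medium wells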
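IDH1KD HT-1080 cells, 750/well, RPMI + 5% FBS; compound pinned after 2 h settling; 48 h, 37 °C; CellTiter-Glo luminescence; % activity normalised to DMSO and no-cell wells; curves fitted, classed by r2 and efficacy.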
uPA surface inh: cell surface uPA generation inhibition; cell surface uPA generation assay, qHTS; 330,000 tested, 0.31% active; Potency, µM (titrated, usually from 38.3 µM), for the others: top-dose activity change, negative = inhibition, most hits filed as inhibitors; AID 540303; active = well fitted inhibition curve with a large enough effect; inconclusive = small, poorly fitted or top-dose-only effect; inactive = no such curve, though single readings can be large or run the other way; tested in mouse RAW 264.7 cells; also: potency is read from the fitted curve at half-maximal effect; nearly all actives have a fitted effect of over 55% in size
HT1080-NT tox: kills 2HG-producing HT-1080-NT fibrosarcoma cells; 360,000 tested, 1.6% active; HT-1080-NT fibrosarcoma viability, CellTiter-Glo ATP luminescence, 48 h; Potency, µM (doses to about 46.1 µM), inactives show at the highest dose activity, negative = less viability, actives largely listed as cytotoxic;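 also: NT is the 2HG producing partner of a matched IDH1 knockdown line; potency is read from the fitted curve at half-maximal effect; 0% = DMSO-treated cells and -100% = media-only wells without cells; nearly all actives have a fitted effect of over 55% in size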
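Viability of the 2HG-overproducing fibrosarcoma line after 48 hours of compound exposure at 37 degrees C was determined by luminescence with CellTiter-Glo, and concentration-effect curves were then fitted and categorized.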
TDP1 cell CPT: DT40-hTDP1 cell growth loss with CPT. chicken DT40 Tdp1-/-;hTDP1 cells + 20 nM CPT, ATP luminescence, 48 h. Potency, µM (titrated, usually from 46.2 µM), for the others: at the top dose activity change, negative = growth inhibition, actives largely listed as inhibitors. 420,000 tested, 12% active. AID 686979; also: potency is read from the fitted curve at half-maximal effect; nearly all actives have a fitted effect of over 55% in size
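Cell growth measured by CellTiter-Glo luminescence after a minimum 48 h, 37 C compound exposure with 20 nM CPT in Tdp1-knockout DT40 cells stably expressing hTDP1, seeded 400/well; qHTS titration format.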
IL1B secr inh: inhibitors of inflammasome signaling (IL-1 beta secretion); THP-1 LPS/ATP IL-1B secretion, AlphaLISA, 16 h; active compounds read low; activity change, % at 57.5 µM; 360,000 tested, 4.7% active; AID 743279; in the data active = activity change below about -50%; inconclusive = mostly about -30% to -49%
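THP-1 cells pretreated 1 hr with compounds (up to 57.5 uM final), then stimulated with LPS (250 ng/mL final) plus ATP (1.25 mM final); secreted IL-1B measured by AlphaLISA after 16 hr, decreased signal indicating inhibition.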
DT40 TDP1 no CPT: qHTS for Inhibitors of human tyrosyl-DNA phosphodiesterase 1 (TDP1): qHTS in cells in absence of CPT; DT40 Tdp1-/- hTDP1 cells, no CPT, ATP luminescence, 48 h; Potency, µM (titrated, usually from 46.2 µM), for the others: at the highest dose activity change, negative = growth inhibition, hits mostly inhibitors; 420,000 tested, 15% active; AID 686978, 2013; also: potency is read from the fitted curve at half-maximal effect; nearly all actives have a fitted effect of over 55% in size
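DT40 Tdp1-/-;hTDP1 cells, no CPT (DMSO vehicle only), 400 cells/well; compounds pin-transferred; ≥48 hr, 37 °C; CellTiter-Glo 30 min RT dark, luminescence read.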
* marks the source's active call; other numbers are inactive results; ? = inconclusive; . = not tested or not shown; [ ] = another dose, or the depositor's remark. Unless noted, calls follow the shape of the dose curve; as a rule, active = well fitted curve in the direction sought with a large enough effect; inconclusive = small, poorly fitted or top-dose-only effect, or another doubt; inactive = no such curve, though single readings can be large; an effect the other way counts as inactive or inconclusive. Unless noted, % is scaled to controls: 0 for no effect and ±100 for the full control effect.

SMILES | HT1080 IDH1KD tx | uPA surface inh | HT1080-NT tox | TDP1 cell CPT | IL1B secr inh | DT40 TDP1 no CPT
COc1ccc(CNC(=O)c2nc(Cn3nc(C)c(Br)c3C)no2)cc1OC | . | . | . | -29% | . | ?
CC(C)(C)c1ccc(C(=O)c2c[nH]c(C(=O)NCCCN3CCOCC3)c2)cc1 | -3% | . | 4% | ? | 12 | 18µM*
CCCCn1c(=O)c2oc3ccccc3c2n(Cc2ccc(C)cc2)c1=O | . | . | . | -4% | . | ?
Cc1nc2ccc(NC(=O)c3nn(CC(C)C)c(=O)c4ccccc34)cc2s1 | -14% | 6% | 0% | ? | -85* | ?
CCOC(=O)CSc1nc2ccccc2c(=O)n1-c1cccc(C)c1 | . | . | . | -23% | . | ?
COc1ccc(CC2(C)OC(c3ccccc3)=NN2C(C)=O)cc1 (configuration not stated) | 3% | 4% | 10% | 12% | 1 | -5%
COc1ccc(CCNC(=O)C2CC3Cn4c(nc5cc(Cl)c(Cl)cc54)C3N2C)cc1 (configuration not stated) | 1% | 4% | 0% | 21µM* | 0 | ?
O=C(/C=C/c1cn(-c2ccccc2)nc1-c1ccc2c(c1)OCCO2)NCCO | -3% | 3% | 5% | -3% | -10 | -14%
CNc1nc(Nc2ccc(C(=O)OC)cc2)c2sccc2n1 | ? | . | -11% | 13µM* | 27 | 15µM*
Cc1ccccc1OCC(=O)Nc1ccncc1 | -6% | 0% | -2% | ? | 10 | 16µM*
CN(CC(=O)Nc1cccc(S(=O)(=O)N2CCCCC2)c1)Cc1ccc(F)cc1 | -4% | ? | -21% | ? | 10 | ?
CC1CCN(CCCCOc2ccc(Cl)cc2)CC1 | -10% | -4% | -4% | -19% | -26 | -24%
Cc1nc2ccccc2c2oc(C(=O)N3CCc4ccccc4C3)cc12 | 0% | 1% | 1% | 23µM* | -1 | 16µM*
CC(C)CN(C(=O)COC(=O)c1ccc2c(c1)OCO2)c1c(N)n(Cc2ccccc2)c(=O)[nH]c1=O | -5% | 4% | -6% | -17% | -55* | -19%
CC(C)N(C(=O)CSc1ccc(S(=O)(=O)N2CCCCC2)cn1)c1ccccc1 | -2% | -29% | 0% | ? | -25 | 15µM*
OC(COc1cccc2ccccc12)CN1CCN(c2ccccc2)CC1 (configuration not stated) | -2% | 8% | -23% | 18µM* | -14 | ?
CCSc1ccccc1C(=O)Nc1ccc([N+](=O)[O-])cc1OC | 0% | 0% | -1% | ? | 0 | 21µM*
CCc1cnc(Nc2nc(C(N)Cc3ccc(F)cc3)cs2)nc1 (configuration not stated) | 23µM* | . | ? | 12µM* | -62* | 18µM*
Cn1nc(C(=O)Nc2ccccc2N2CCCC2)c2ccccc2c1=O | -18% | 10% | -7% | ? | 0 | ?
Cc1cc(C)cc(OCC(=O)Nc2ccc(S(=O)(=O)Nc3onc(C)c3C)cc2)c1 | . | . | . | 2% | . | -8%
COc1ccc(N(C)C(=O)CCn2cnc3onc(-c4ccc(F)cc4)c3c2=O)c(OC)c1 | . | . | . | 21µM* | . | 13µM*
O=c1ccc(-c2ccccc2)nn1Cc1ccccc1 | 12% | 1% | -1% | ? | ? | ?
CCc1ccccc1OCCSc1nnc(-c2cc(OC)c(OC)c(OC)c2)o1 | . | . | . | 18µM* | . | 18µM*
COCCNc1nc(-c2ccc(N(C)C)cc2)nc2ccccc12 | . | . | . | ? | . | 21µM*
CCn1c2ccccc2c2cc(CN3CCN(Cc4cc(OC)ccc4O)CC3)ccc21 | ? | 0% | ? | 26µM* | -84* | ?
SMILES | HT1080 IDH1KD tx | uPA surface inh | HT1080-NT tox | TDP1 cell CPT | IL1B secr inh | DT40 TDP1 no CPT
CC(C)C[C@@H](COCc1cccc(Cl)c1)N1CCN(C(=O)c2ccc(C(F)(F)F)cc2)CCC1=O | ? | . | ? | ? | -50* | ?
CC(C)Cn1c(/C=C/c2ccccc2)nc2ccccc21 | -23% | -10% | ? | ? | -66* | ?
CCc1ccccc1NC(=O)C1CCN(S(=O)(=O)c2ccc3c(c2)N(C(C)=O)CCO3)CC1 | -1% | 1% | -3% | -8% | 31 | 12%
CCCCOc1ccc(C(=O)N/N=C/c2ccc(OCCN3CCCCC3)c(OC)c2)cc1 | -25% | -7% | -25% | 21µM* | -80* | ?
O=C(Nc1ccc(Cl)cc1)c1ccc2c(c1)N(Cc1ccccc1)C(=O)c1ccccc1S2(=O)=O | . | . | . | 16µM* | . | 23µM*
Cn1c(=O)c2c(nc(OCc3cccnc3)n2Cc2c(F)cccc2Cl)n(C)c1=O | 7% | 1% | -1% | ? | -19 | ?
Nc1nc(-c2ccc(NC(=O)c3ccco3)cc2)cs1 | 16µM* | -14% | 7.3µM* | 1% | 2 | ?
CC1=C(Nc2ccc(C(=O)O)cc2)C(=O)c2ccccc2C1=O | ? | -13% | ? | ? | 30 | ?
Cc1ccccc1CC1(CO)CCCN(Cc2ccccc2Cl)C1 (configuration not stated) | ? | 1% | -21% | 1% | 16 | -17%
O=C(Cn1nnc(-c2cccs2)n1)Nc1ccccc1C(F)(F)F | ? | -3% | -20% | 1% | -11 | -27%
O=C(COc1ccc(S(=O)(=O)N2CCOCC2)cc1)Nc1ccc(Br)cc1 | -12% | -21% | -5% | ? | -4 | ?
CC1CN(Cc2ccccc2)C(C)CC1O (configuration not stated) | 5% | -8% | 6% | 12% | 13 | 3%
COC(=O)c1ccc(OCC(=O)NC2CCCCCCC2)cc1 | 0% | -1% | 1% | ? | 1 | 16µM*
OC(c1ccc(F)cc1)c1ncc(-c2ccc3ccccc3c2)[nH]1 (configuration not stated) | ? | . | ? | ? | 1 | ?
Cn1c(=O)c2cc(NC(=S)NCc3ccccc3F)ccc2n1C | -2% | . | ? | 0% | -26 | -23%
OCC1(Cc2ccc(Cl)cc2)CCN(CCCc2ccccc2)CC1 | ? | -3% | ? | ? | -77* | 23µM*
